Source: PubChem BioAssay
Sampled rows, rich in hits. Any-hit rate of the full collection: about 12%.
WT yeast gro inh: growth inhibition of WT yeast, mitochondrial fusion screen; inhibition, % at 10 µM; actives 2.1% (n = 190,000); mitochondrial fusion phenotypic screen, WT strain; in the data active = inhibition above about 58%; tested in S. cerevisiae
Arbovirus inh: blocks arbovirus infection. arbovirus infection cell-based antiviral screen. inhibition, % at 10 µM. actives 0.37% (n = 200,000); in the data active = inhibition above about 30%
CHOP inhibitor: blocks CHOP induction under ER stress. actives 3.8% (n = 220,000). CHO-K1 CHOP-promoter luciferase, tunicamycin-induced, 15-18 h. inhibition, % at 10 µM. AID 2732;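 active = compounds that reduced the stress-induced luciferase reporter signal by more than about 70% of percent inhibition, limit read from the data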
L major viab: inhibitors of Leishmania major promastigote growth; inhibition, % at 10 µM; Leishmania major promastigotes, resazurin fluorescence viability; actives 9% (n = 200,000); AID 1063; in the data active = inhibition above about 50%;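 also: promastigotes grown with compound for 44 hours at 28 °C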
Each line names hits and unclear results; the compound was inactive in the other large screens.

CCOCCOc1nc(C)cc(C)c1S(=O)(=O)c1ccccc1C	none
COc1ccccc1OCC#CCn1ccnc1	none (no result: WT yeast gro inh)
CCN=c1sc2ccccc2n1CC(O)COc1ccccc1 (stereo not given)	L major viab 99.5
Cc1ccccc1C(C(=O)NCc1ccco1)N(CC1CCCO1)C(=O)Cn1nnc2ccccc21 (stereo not given)	none
Cc1cccnc1NCc1ccc(O)c2ncccc12	L major viab 58
Cc1ccc(N(CC(=O)Nc2cc(Cl)ccc2Oc2ccccc2)S(C)(=O)=O)c(C)c1	none
C=C(C)CN(CC)C(=O)CSc1nc(O)cc(=O)n1C1CCCC1	Arbovirus inh 30.1
Cc1ccc(S(=O)(=O)Nc2ccc3c(c2)OCCO3)cc1C	none
CC1CN(c2ccc(S(=O)(=O)N3CCCC3)cn2)CC(C)O1 (stereo not given)	none (no result: WT yeast gro inh, Arbovirus inh, L major viab)
O=C(Nc1ccccc1)c1ccccc1NS(=O)(=O)c1ccc(Cl)s1	none
COc1cc(/C=N/NS(=O)(=O)c2ccc(C(C)(C)C)cc2)cc([N+](=O)[O-])c1O	none
Cc1noc(C)c1COc1cccc(C(=O)Nc2ccc(OCc3ccccc3)cc2)c1	L major viab 53
CCOC(=O)c1cnc2ccc(OCC)cc2c1NCc1ccccc1OC	CHOP inhibitor 82, L major viab 97
CN(c1ccc(C(=O)NCC2CCCO2)cc1)S(=O)(=O)c1ccccc1 (stereo not given)	none
CCOC(=O)C1CCCN(Cc2ccccc2F)C1 (stereo not given)	none
CC(N)C1CCC(C(=O)Nc2ccncc2)CC1 (stereo not given)	none (no result: WT yeast gro inh, Arbovirus inh, L major viab)
COc1cccc(NC(=O)Cn2nnc(C(=O)Nc3ccccc3)c2N)c1	none
COc1cccc(/C=C2/CN(C)CC3=C2OC(N)=C(C#N)C3c2cccc(OC)c2)c1 (stereo not given)	L major viab 53
O=C(CSc1nnc(-c2ccccc2)c(-c2ccccc2)n1)N1CCOCC1	CHOP inhibitor 72
Cc1ccc(S(=O)(=O)N2CCCC(C(=O)NCc3cccnc3)C2)cc1Cl (stereo not given)	CHOP inhibitor 88
C1=C(CCNc2ncnc3c2[nH]c2ccccc23)CCCC1	WT yeast gro inh 87, CHOP inhibitor 80, L major viab 98
COc1cc(OC)cc(C(=O)N[C@H](C(=O)OCC(=O)NC(=O)c2cccn2C)C(C)C)c1	none
CC(=O)Nc1ccc(OCC(O)Cn2ccnc2C)cc1 (stereo not given)	none
CCCc1ccc(C(=O)NNc2ccc(F)cc2)cc1	none (no result: WT yeast gro inh, Arbovirus inh, L major viab)
OC1(c2cccc(C(F)(F)F)c2)CCNCC1	L major viab 60
Cc1c(C(=O)NCc2cccnc2)oc2ccc(S(=O)(=O)N3CCC4(CC3)OCCO4)cc12	none
CCCn1c(=O)c(C(=O)Nc2ccccc2C(=O)OC)c(O)c2ccccc21	none
Cc1oc2c(O)c(O)ccc2c(=O)c1-c1cnn(-c2ccccc2)c1	none
Clc1ccc(/C=N/Nc2nnc(Cl)c3ccccc23)cc1	none
COC(=O)CCCn1c(C)cc(C(=O)CCl)c1C	L major viab 100
O=C(CSc1nnc2c3ccccc3c3ccccc3c2n1)Nc1ccccc1	L major viab 96.5
COCC(=O)N/N=C/c1c(C)[nH]n(-c2ccccc2)c1=O	CHOP inhibitor 72.8
CCN(CCn1cccn1)C(=O)CCc1nnc(CCCc2ccccc2)o1	none
CCc1ccc(S(=O)(=O)Nc2cc(SCC(=O)O)c(O)c3ccccc23)cc1	L major viab 99
CCOc1ccccc1NC(=S)N1CCC(NC(=O)C(C)(C)C)CC1	none
Cc1cc(Br)c(NC(=O)COC(=O)CSc2nnc(-c3ccc(Cl)cc3)o2)c(Br)c1	L major viab 52
COc1ccc(S(=O)(=O)N2CCN(c3ccc4nnc(-c5ccc(F)cc5)n4n3)CC2)cc1	L major viab 99
COc1cc(/C=C2/SC(=S)NC2=O)ccc1OS(=O)(=O)c1ccc(C)cc1	WT yeast gro inh 73.4
O=C1CSC(c2c(F)cccc2Cl)N1c1cccc(F)c1 (stereo not given)	L major viab 88
Cc1cc(C)n(-c2cc(N3CCN(C(=O)c4cccc(F)c4)CC3)ccc2[N+](=O)[O-])n1	none
C=CCn1c(COc2ccccc2F)nnc1SCC(=O)c1c[nH]c2ccccc12	none
O=C(COC(=O)C1(c2ccc(F)cc2)CCCC1)N1CCc2ccccc21	none
CC(=O)N1CC(=O)N=C1SCC(=O)Nc1nc(C)c(-c2ccccc2)s1	L major viab 95.7
COc1cc(C(=O)N2CCCc3ccccc32)cc(OC)c1OC	none
COc1cccc(-n2c([S-])c(C(=O)Nc3ccc(S(=O)(=O)N4CCOCC4)cc3)[n+]3cc(C(N)=O)ccc23)c1	none (no result: WT yeast gro inh, Arbovirus inh, L major viab)
CCOC(=O)N1CCN(c2nc(C)cc(C(F)(F)F)n2)CC1	CHOP inhibitor 70.6
Cc1cccc(/C(N)=N/OC(=O)COc2ccc(Cl)cc2)c1	Arbovirus inh 36
COc1nc(-c2ccccc2)ncc1S(=O)(=O)c1ccccc1	none
CCCCCCCC(=O)NNC(=O)Cc1ccccc1	none
O=C(CSc1ccc(Cl)cc1)Nc1ccccc1N1CCN(C(=O)c2ccccc2)CC1	L major viab 72
COc1ccc(/C=N/NC(=O)c2cc(C34CC5CC(CC(C5)C3)C4)[nH]n2)cc1O	L major viab 89.5
CC1CCCCN1C(=O)CSc1nc2cc3c(cc2c(=O)n1Cc1ccc2c(c1)OCO2)OCO3 (stereo not given)	L major viab 54
CCOC(=O)c1csc(NC(=O)CC2CCCC2)n1	Arbovirus inh 30
CC1(C)CCC=[N+]1[O-]	none (no result: WT yeast gro inh, Arbovirus inh, L major viab)
Cn1nc(C(=O)NNC(=O)COc2ccccc2)c2ccccc2c1=O	L major viab 55
CCS(=O)(=O)N1Cc2ccccc2CC1C(=O)OCC(=O)Nc1ccc(SC(F)F)cc1 (stereo not given)	CHOP inhibitor 93.1
NNC(=O)CN1CCN(c2ncc(C(F)(F)F)cc2Cl)CC1	none
COc1cc(C(C(=O)NC2CCCCC2)N(C(=O)Cc2c[nH]c3ccccc23)c2ccc(C)cc2)cc(OC)c1OC (stereo not given)	L major viab 90
CC1CCCCN1C(=O)CCS(=O)(=O)c1cccc2nonc12 (stereo not given)	none
CCC(=O)Nc1ccc(Cl)c(NC(=O)c2c(OC)cccc2OC)c1	none
CN1C(=O)C(CC(=O)Nc2ccc(F)cc2)N(NC(=O)c2cccc(F)c2)C1=S (stereo not given)	none (no result: WT yeast gro inh, Arbovirus inh, L major viab)
COc1ccc(NC(=S)N2CCN(CCN=CC3=C(O)CC(c4ccccc4)CC3=O)CC2)cc1 (stereo not given)	L major viab 53
COCCn1cnnc1SCC(=O)Nc1sccc1C(N)=O	none
CC(=O)Nc1ccc(N(C(=O)Cc2c[nH]c3ccccc23)C(C(=O)NC2CCCCC2)c2ccco2)cc1 (stereo not given)	L major viab 60
OCC1(Cc2ccccc2C(F)(F)F)CCN(Cc2ccc3c(c2)CCO3)CC1	L major viab 90
Cc1ccc(C(=O)N/C(=C\c2ccccc2F)c2nc(=S)[nH][nH]2)cc1	none
COc1ccc(CN2CCN(CCCc3ccccc3)CC2)c(OC)c1	L major viab 90.6
Cc1cccc2nc(-c3ccccc3)nc(N3CCC(O)(c4ccc(Cl)cc4)CC3)c12	WT yeast gro inh 68, L major viab 79
O=C(O)/C=C/c1cn(Cc2ccccc2)nc1-c1ccccc1	none
Cc1ccc2nc(-c3ccc(NC(=O)CN(c4ccccc4C)S(C)(=O)=O)cc3)sc2c1	CHOP inhibitor 70
CCCN1CCC2(CC1)C(C#N)=C(N)Oc1c2sc2nc(C)cc(C)c12	L major viab 52
O=C(c1cc(-c2ccncc2)nc2ccccc12)N1CCN(S(=O)(=O)/C=C/c2ccccc2)CC1	L major viab 97
Clc1ccc(CNc2nc(CN3CCOCC3)nc3scc(-c4ccccc4)c23)cc1	WT yeast gro inh 78.5
O=C(Nc1sc2c(c1C(=O)O)CCC2)c1cccs1	Arbovirus inh 55.2
CCNc1ccc(S(=O)(=O)N(C)C)cc1NCC(=O)Nc1ccc(Br)cc1F	L major viab 72
Nc1nc(-c2cccnc2)nn1C(=O)c1ccc(F)cc1	none
